Compound activity as filed in PubChem.
CHRM1 antagonist: blocks human M1 muscarinic receptor. CHO-K1 hM1, Fluo-8 calcium fluorescence, ACh EC80 antagonist. hit rate 1.3% among 360,000. inhibition, % at 3 µM. AID 588852;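 active = percent inhibition above its own plate's cutoff, namely the mean of that plate's compound wells plus 3 SD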;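 note: peak over basal fluorescence ratio during 140 s after agonist addition; 0% = ACh EC80 plus DMSO and 100% = DMSO alone without agonist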
Target sequence (P11229 whole entry, looked up): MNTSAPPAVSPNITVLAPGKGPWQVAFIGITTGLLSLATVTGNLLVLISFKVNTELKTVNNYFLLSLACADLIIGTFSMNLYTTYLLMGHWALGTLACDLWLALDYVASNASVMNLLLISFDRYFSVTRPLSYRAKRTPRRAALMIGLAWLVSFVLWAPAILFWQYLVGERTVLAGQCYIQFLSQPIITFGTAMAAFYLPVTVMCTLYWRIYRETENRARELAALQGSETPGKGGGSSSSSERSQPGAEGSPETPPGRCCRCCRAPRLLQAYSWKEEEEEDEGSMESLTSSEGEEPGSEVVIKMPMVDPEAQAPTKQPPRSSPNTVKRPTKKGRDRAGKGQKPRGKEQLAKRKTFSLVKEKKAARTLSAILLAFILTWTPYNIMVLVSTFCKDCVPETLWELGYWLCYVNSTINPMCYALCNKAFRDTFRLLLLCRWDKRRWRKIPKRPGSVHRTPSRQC
CHO-K1 Ca antag: nonselective inhibitor or artifact in parental CHO-K1 cells | ATP-induced calcium, Fluo-8 fluorescence | inhibition, % at 3 µM | hit rate 0.6% among 360,000 | AID 602250;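 active = inhibition above a per-plate cutoff, the plate's mean sample inhibition plus 3 SD, cut at about 24% in these data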;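 note: 0% = DMSO plus EC80 ATP and 100% = DMSO alone without ATP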
M1 ag: agonists of human M1 muscarinic receptor. activation, % at 3 µM. CHO-K1 hM1, Fluo-8 calcium fluorescence, agonist mode; 0% DMSO, 100% acetylcholine EC100. hit rate 0.33% among 360,000. P11229;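 active = activation above the run's mean compound activation plus 3 SD, cut at about 16% in these data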;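 note: peak over basal fluorescence ratio within a 140 s kinetic read after compound addition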
CHRM1 PAM: positive allosteric modulators of human M1 muscarinic receptor; CHO-K1 hM1, Fluo-8 calcium fluorescence, ACh EC20; 0% = ACh EC20, 100% = maximal ACh; activation, % at 3 µM; hit rate 0.088% among 360,000; in the data active = activation above about 19%, passing the limit was not always enough
M1 PAM parental: M1 PAM counterscreen hit in parental CHO-K1 cells | ATP EC20, Fluo-8 calcium fluorescence; 0% at ATP EC20, 100% at ATP max | hit rate 0.02% among 360,000 | activation, % at 3 µM;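 active = activation above the run cutoff, the mean activation of all test compounds plus 3 SD, cut at about 40% in these data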;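 note: peak over basal fluorescence ratio in a 140 s read after ATP addition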
M1 ag parental: nonselective activator or artifact in parental CHO-K1 cells; Fluo-8 calcium fluorescence; scaled to maximal ATP response, vehicle zero; activation, % at 3 µM; hit rate 0.48% among 360,000; in the data active = activation above about 15%;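 note: untransfected CHO-K1 host cells lacking M1 receptor as counterscreen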
Numbers without * were called inactive. The list is not random: actives were taken first. Their share in the collection is about 2.3%.

What do the screens show for `COC(=O)c1sccc1S(=O)(=O)Nc1ccc(C(O)(C(F)(F)F)C(F)(F)F)cc1`?
CHRM1 antagonist: 39*; CHO-K1 Ca antag: 8; M1 ag: 66*; CHRM1 PAM: -33; M1 PAM parental: 3; M1 ag parental: 61*

Results for COc1ccc(N(CC(=O)N2CCN(C)CC2)S(=O)(=O)c2cc(C)ccc2OC)cc1Cl ?
CHRM1 antagonist: -9; CHO-K1 Ca antag: 10; M1 ag: 1; CHRM1 PAM: 13; M1 PAM parental: 1; M1 ag parental: 10

How did Cc1ccc(S(=O)(=O)N(C)C)cc1NC(=O)CSc1nc2ncc(Cl)cc2[nH]1 do in these assays?
CHRM1 antagonist: -7; CHO-K1 Ca antag: -10; M1 ag: -4; CHRM1 PAM: 3; M1 PAM parental: 4; M1 ag parental: 4

How did O=C(N/N=C/c1ccco1)c1cc([N+](=O)[O-])cc([N+](=O)[O-])c1 do in these assays?
CHRM1 antagonist: -5; CHO-K1 Ca antag: 0; M1 ag: -4; CHRM1 PAM: 8; M1 PAM parental: 8; M1 ag parental: 0

How did CCCOc1ccc(Br)cc1CSC(=N)N do in these assays?
CHRM1 antagonist: 26*; CHO-K1 Ca antag: 21; M1 ag: -3; CHRM1 PAM: -16; M1 PAM parental: 0; M1 ag parental: 36*

Results for CC(C)c1c(C(=O)N/N=C/C2CC=CCC2)nnn1-c1nonc1N (stereo not drawn) ?
CHRM1 antagonist: -5; CHO-K1 Ca antag: 3; M1 ag: 2; CHRM1 PAM: 2; M1 PAM parental: 17; M1 ag parental: 1

What do the screens show for `COc1ccccc1CNc1ncc(-c2ccccc2)n1C`?
CHRM1 antagonist: 23; CHO-K1 Ca antag: 2; M1 ag: -10; CHRM1 PAM: -20; M1 PAM parental: 12; M1 ag parental: 1

Results for CCN(CC1CCCN(CCc2cccc(F)c2)C1)C(=O)c1ccc(CSC)o1 (stereo not drawn) ?
CHRM1 antagonist: 61*; CHO-K1 Ca antag: 2; M1 ag: -7; CHRM1 PAM: -24; M1 PAM parental: 0; M1 ag parental: 1

Results for Cc1cccc(NC(=O)COC(=O)CN2C(=O)C3CCCCC3C2=O)c1C (stereo not drawn) ?
CHRM1 antagonist: -22; CHO-K1 Ca antag: -10; M1 ag: -3; CHRM1 PAM: 14; M1 PAM parental: 17; M1 ag parental: 1

What do the screens show for `CCN(CC)CCNC(=O)c1ccc(NC(=O)c2cccc(S(=O)(=O)N3CCCCCC3)c2)cc1`?
CHRM1 antagonist: 101*; CHO-K1 Ca antag: -9; M1 ag: -8; CHRM1 PAM: -30; M1 PAM parental: 10; M1 ag parental: 0

How did CC(=O)c1sc(N/N=C\c2cccc(Br)c2)nc1C do in these assays?
CHRM1 antagonist: -5; CHO-K1 Ca antag: 6; M1 ag: -11; CHRM1 PAM: 2; M1 PAM parental: 17; M1 ag parental: 17*

What do the screens show for `CC(=O)c1ccc(NC(=O)CN2CCN(S(=O)(=O)c3ccc4c(c3)OCCO4)CC2)cc1`?
CHRM1 antagonist: 7; CHO-K1 Ca antag: -3; M1 ag: -8; CHRM1 PAM: -8; M1 PAM parental: -6; M1 ag parental: 0

What do the screens show for `C=C[C@H]1CN2CCC1C[C@H]2[C@H](O)c1ccnc2ccc(OC)cc12` (stereo partly drawn)?
CHRM1 antagonist: -13; CHO-K1 Ca antag: 0; M1 ag: -5; CHRM1 PAM: -3; M1 PAM parental: -3; M1 ag parental: 0

Results for CCOc1cc(-c2nc3ccccn3c2NCC2CCCO2)ccc1O (stereo not drawn) ?
CHRM1 antagonist: 24*; CHO-K1 Ca antag: 15; M1 ag: 2; CHRM1 PAM: -13; M1 PAM parental: 7; M1 ag parental: 5

What do the screens show for `C/C(=N/NC(=O)CNC(=O)c1ccc2c(c1)OCO2)c1ccc2c(c1)CCCC2`?
CHRM1 antagonist: 4; CHO-K1 Ca antag: 25*; M1 ag: -3; CHRM1 PAM: 8; M1 PAM parental: -17; M1 ag parental: -1

What do the screens show for `CSC(=Nc1ccccc1)N=C(SCc1ccccc1)N(C)C`?
CHRM1 antagonist: 49*; CHO-K1 Ca antag: 18; M1 ag: 2; CHRM1 PAM: -25; M1 PAM parental: 6; M1 ag parental: 9
